TDP1 cell noCPT – qHTS for Inhibitors of human tyrosyl-DNA phosphodiesterase 1 (TDP1): qHTS in cells in absence of CPT; DT40 Tdp1-/- hTDP1 cells, no CPT, ATP luminescence, 48 h; Potency, µM (doses to about 46.2 µM), without a hit: at the highest dose activity change, negative = growth inhibition, most hits filed as inhibitors; 420,000 tested, 15% active; also: potency is read from the fitted curve at half-maximal effect; % is scaled to controls: 0 for no effect and ±100 for the full control effect; nearly all actives have a fitted effect of over 55% in size
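Readout: luminescence from CellTiter-Glo after 30 min in the dark at RT. Cells: DT40 Tdp1-/- with stable hTDP1, 400/well. Exposure: compounds alone, ≥48 hr, 37 °C.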
SW480 rereplic – A quantitative high throughput screen for small molecules that induce DNA re-replication in SW480 colon adenocarcinoma cells. SW480 DNA re-replication, Hoechst DNA content imaging, 48 h. Potency, µM (highest dose often 46.1 µM), for inactives: at the highest dose re-replication activation, actives largely listed as activators. 340,000 tested, 1.8% active. AID 624297, 2012; also: potency is read from the fitted curve at half-maximal effect; % of control where 0% means no effect; nearly all actives have a fitted effect of over 55% in size
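First, 250 cells per well were seeded. Next, compound or vehicle (23 nL) was pinned in, plates sat 48 hr at 37 C. Finally Hoechst was added for 40 min before fluorescence scanning.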
TDP1 cell CPT – qHTS for Inhibitors of human tyrosyl-DNA phosphodiesterase 1 (TDP1): qHTS in cells in presence of CPT. Potency, µM (top dose mostly 46.2 µM), for inactives: top-dose activity change, negative = growth inhibition, hits mostly inhibitors. AID 686979, 2013. chicken DT40 Tdp1-/-;hTDP1 cells + 20 nM CPT, ATP luminescence, 48 h. 420,000 tested, 12% active; also: potency is read from the fitted curve at half-maximal effect; % is scaled to controls: 0 for no effect and ±100 for the full control effect; nearly all actives have a fitted effect of over 55% in size
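Chicken DT40 Tdp1-/- cells stably complemented with human TDP1 were seeded at 400 cells/well in medium containing 20 nM camptothecin, exposed to pin-transferred compounds, and grown at 37 °C for at least 48 hr. Viability was read as ATP luminescence.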
IL-1B inflam inh – qHTS for Inhibitors of Inflammasome Signaling: IL-1-beta AlphaLISA Primary Screen; THP-1 LPS/ATP IL-1B secretion, AlphaLISA, 16 h; active compounds read low; activity change, % at 57.5 µM; AID 743279, 2014; 360,000 tested, 4.7% active; in the data active = activity change below about -50%; inconclusive = mostly about -30% to -49%; also: % is scaled to controls: 0 for no effect and ±100 for the full control effect
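Secreted IL-1B measured by AlphaLISA bead assay after 16 h compound exposure of THP-1 cells; compounds (final up to 57.5 uM) added 1 h before LPS (250 ng/mL) and ATP (1.25 mM) stimulation; lower signal means less secretion.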
Chronic BCR inh – qHTS Assay to Find Inhibitors of Chronic Active B-Cell Receptor Signaling; ABC-DLBCL IkBa-CBG/CBR reporter, luminescence ratio, 4 h; Potency, µM (series often up to 46.1 µM), for inactives: at the highest dose activity change, negative = inhibition, actives largely listed as inhibitors; 340,000 tested, 0.05% active; AID 493014, 2011; active = well fitted inhibition curve with a large enough effect in the signal ratio, with a control signal flat, not every such curve was filed as active; inconclusive = small, poorly fitted or top-dose-only effect, or effect the other way, or a change in a side signal; the % refers to the signal ratio;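 also: potency is read from the fitted curve at half-maximal effect; plate controls were basal doxycycline-induced cells for no effect and cells given 10 µM MG132 for full effect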
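TMD8 human ABC-DLBCL cells with doxycycline-inducible IκBα–green luciferase fusion and unfused red luciferase, in 0.5% FBS medium; compounds up to 46 uM, 4 h at 37C. Green/red luminescence ratio, filter-overlap corrected, fitted to concentration-response curves.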
MCF10A rerep – A quantitative high throughput screen for small molecules that induce DNA re-replication in MCF 10a normal breast cells. MCF 10A DNA re-replication, Hoechst nuclear intensity, 48 h. Potency, µM (titrated, usually from 46.1 µM), for the others: at the top dose activity, positive = re-replication, most hits filed as activators. 350,000 tested, 2.9% active; also: potency is read from the fitted curve at half-maximal effect; % of control where 0% means no effect; nearly all actives have a fitted effect of over 50% in size
* marks the source's active call; other numbers are inactive results; u = inconclusive; x = no result given. Sampled rows, rich in hits. Any-hit rate of the full collection: about 19%. Unless noted, calls follow the shape of the dose curve; as a rule, active = well fitted curve in the direction sought with a large enough effect; inconclusive = small, poorly fitted or top-dose-only effect, or another doubt; inactive = no such curve, though single readings can be large; an effect the other way counts as inactive or inconclusive.

SMILES	TDP1 cell noCPT	SW480 rereplic	TDP1 cell CPT	IL-1B inflam inh	Chronic BCR inh	MCF10A rerep
CC[C@H](CO)Oc1cc(NCc2ccc(Cl)c(Cl)c2)c2ncn(C(C)C)c2c1	u	17.7%	16.4µM*	-19.8	-2.5%	20.6µM*
O=S(=O)(NCc1ccc(F)cc1)c1ccc2[nH]c3c(c2c1)CCCC3	16.4µM*	x	u	x	x	x
Clc1cccc(C2CCN(Cc3nc(CC4CC4)no3)C2)c1 (centres undefined)	-15.1%	-7.3%	-11.0%	-5.5	u	12.3%
COc1ccc(C(C(=O)NC2CCCC2)N(C(=O)c2ccoc2C)c2ccc(C)cc2)cc1 (centres undefined)	16.4µM*	u	18.4µM*	-18.0	u	-9.1%
Cn1nc(C(=O)OCC(=O)NCc2ccc(Cl)cc2Cl)c2ccccc2c1=O	-17.6%	x	-9.1%	26.7	x	x
O=C(NC1CCCCC1)C(c1ccccc1)N(C(=O)c1csnn1)C1CCCC1 (centres undefined)	u	-1.2%	-24.0%	-9.5	u	2.4%
Cc1nc2ccc(NS(=O)(=O)c3ccc(Br)cc3)cc2s1	5.17µM*	1.8%	13µM*	9.6	-13.8%	-3.5%
O=C(COC(=O)c1cc(Cl)ccc1O)NCCC1=CCCCC1	-17.7%	-5.0%	-17.9%	15.6	1.9%	-5.5%
Fc1ccccc1-n1ncc2c1ncn1nc(Cc3ccccc3)nc21	-14.5%	x	5.0%	x	x	x
CCOc1cccc(C(=O)Nc2ccc(N3CCCC3)cc2)c1	16.4µM*	u	-18.7%	-29.2	u	6.4%
O=C(Nc1nc2ccc(C(=O)N3CCCCC3)cc2s1)C1CCCCC1	4.11µM*	6.51µM*	2.59µM*	48.8	u	4.11µM*
Cc1ccc(NC(=O)c2ccccc2)cc1	-17.4%	3.5%	-6.0%	u	u	0.0%
C[C@@H]1CN([C@@H](C)CO)C(=O)c2cc(C#Cc3ccccc3)cnc2O[C@@H]1CN(C)Cc1ccccn1	u	x	u	-15.3	x	x
O=C(NCCc1ccc(Cl)cc1)c1ccc(Br)s1	-7.9%	-5.5%	-13.4%	-29.4	-0.2%	11.0%
COC(=O)c1ccccc1NC(=O)Cn1cc(S(=O)(=O)Cc2ccccc2F)c2ccccc21	20.6µM*	x	14.6µM*	x	x	x
CCOC(=O)N1CCN(C(=O)C[C@@H]2C[C@@]3(C(=O)OCC)CCCC=C3N(CCc3ccc(OC)c(OC)c3)C2=O)CC1	u	x	u	-21.3	x	x
CN=C1S/C(=C\c2ccc(N3CCOCC3)c(F)c2)C(=O)N1C	14.6µM*	u	u	12.8	u	19.3%
O=c1nc2ccccc2c2n1C[C@H](CN1CCN(c3ccccc3)CC1)N2	4.3%	x	6.1%	x	x	x
CC(C)OC(=O)c1ccc(NCc2cc(O)ccc2O)cc1	2.31µM*	u	1.16µM*	-100.5*	x	u
O=C(OCCCOC(=O)c1ccc(O)cc1)c1ccc(O)cc1	-9.0%	-3.5%	-21.1%	73.9	u	4.1%
O=C1CC(N2CCN(Cc3ccc4c(c3)OCO4)CC2)C(=O)N1CCc1ccccc1 (centres undefined)	u	0.1%	12.6µM*	5.6	u	30.5%
O=C(N/N=C/C=C\c1ccccc1[N+](=O)[O-])c1cc(-c2ccccc2)nc2ccccc12	14.6µM*	u	23.1µM*	-20.3	-7.5%	21.3%
COc1ccc(C(=O)Nc2ccc(O)c3c(=O)cc(-c4cccc(Cl)c4)oc23)cc1	-19.0%	-1.5%	-17.0%	49.2	0.1%	u
CCN(CC)c1ccc(CNc2nc3ccccc3n2CCN2CCOCC2)cc1	18.4µM*	-13.4%	u	-76.4*	1.0%	28.2%
Cc1ccc(/C=C2/C(=O)ON=C2c2ccccc2)o1	14.6µM*	12.6%	20.6µM*	-11.8	27.3%	u

High-throughput results as filed in PubChem BioAssay.
